Shown is part of a subset that was picked to be rich in hits.
Cycloheximide cs – counter-screen for Shiga toxin inhibitors: cycloheximide protein synthesis inhibition. cell reporter, cycloheximide protein synthesis inhibition counterscreen. 12% of 300,000 active. max response, %. AID 2314; in the data active means max response mostly above about 13%, no sharp cut-off; inactive means mostly below about 14%; further: read at 38.3 µM for the half of the compounds with a filed dose; 0% is about no effect
Sm TGR block – inhibitors of Schistosoma mansoni thioredoxin glutathione reductase. 3% of 360,000 active. Q962Y6. purified TGR, DTNB reduction, TNB absorbance 405 nm. Potency, µM (top dose mostly 114 µM), inactives show at the highest dose activity change, negative = inhibition, hits mostly inhibitors; further: potency means the concentration at half of the fitted maximal effect; on the % scale 0 is the no-effect control and ±100 the full control effect; nearly all actives have a fitted effect of over 60% in size
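First, TGR (20 nM dispensed) and NADPH were mixed with compound. Second, a 15 min room-temperature incubation followed. Third, further NADPH and then DTNB were added to start the reaction. Finally, TNB absorbance was monitored kinetically.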
Shiga toxin inh – blocks Shiga toxin action in Vero cells. Vero cells, Shiga toxin protein synthesis inhibition reporter. inhibition, % at 38.7 µM. 9.2% of 290,000 active; in the data active means inhibition mostly above about 28%, no sharp cut-off; inactive means mostly below about 43%; further: 0% is about no effect
Giardia FBPA inh – inhibitors of Giardia lamblia fructose-1,6-bisphosphate aldolase | A8B2U2 | purified Giardia FBPA | Potency, µM (top dose mostly 59.6 µM), inactives show at the highest dose activity, negative = inhibition, hits mostly inhibitors | 0.71% of 290,000 active | AID 2451; further: potency means the concentration at half of the fitted maximal effect; on the % scale 0 is the no-effect control and ±100 the full control effect; nearly all actives have a fitted effect of over 55% in size
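Giardia FBPA (40 nM reagent) was preincubated 10 min at RT with compound (up to 57.5 uM final), then substrate plus GAPDH/TPI/NAD/arsenate coupling system with diaphorase/resazurin was added; resorufin fluorescence (525/598 nm) was read after 20 min.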
LmPK inh – LmPK (Leishmania mexicana) enzyme inhibition; Q27686; purified LmPK, Kinase-Glo ATP luminescence, 1 h; Potency, µM (highest dose often 57.5 µM), for inactives: top-dose activity change, negative = inhibition, actives largely listed as inhibitors; 0.37% of 290,000 active; AID 1721; further: potency means the concentration at half of the fitted maximal effect; on the % scale 0 is the no-effect control and ±100 the full control effect
Target sequence (Q27686 whole entry, looked up): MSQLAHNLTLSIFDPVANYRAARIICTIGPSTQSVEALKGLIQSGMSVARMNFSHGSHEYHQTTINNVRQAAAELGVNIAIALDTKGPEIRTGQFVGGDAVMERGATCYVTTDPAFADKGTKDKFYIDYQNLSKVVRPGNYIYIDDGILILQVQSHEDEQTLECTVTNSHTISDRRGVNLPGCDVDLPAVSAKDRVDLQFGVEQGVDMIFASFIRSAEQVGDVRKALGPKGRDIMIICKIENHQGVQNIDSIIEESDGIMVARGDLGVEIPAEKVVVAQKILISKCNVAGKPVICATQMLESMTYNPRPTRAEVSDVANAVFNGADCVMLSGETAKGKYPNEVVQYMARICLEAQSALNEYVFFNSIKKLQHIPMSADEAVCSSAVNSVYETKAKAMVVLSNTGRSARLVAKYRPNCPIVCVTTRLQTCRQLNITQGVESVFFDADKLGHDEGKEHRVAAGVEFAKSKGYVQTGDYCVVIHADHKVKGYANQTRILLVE
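Pyruvate kinase activity monitored as ATP production (luciferase luminescence). Conditions: 0.1 nM enzyme, 0.5 mM PEP, 0.1 mM ADP, 1 h, RT; normalized against uninhibited and no-enzyme wells.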
TbPYK inhibitor – blocks Trypanosoma brucei pyruvate kinase; AID 624173; Q57TT1; TbPYK enzyme, Kinase-Glo Plus ATP luminescence, 45 min; Potency, µM (highest dose often 76.8 µM), for inactives: top-dose activity, negative = inhibition, actives largely listed as inhibitors; 0.12% of 410,000 active; further: potency means the concentration at half of the fitted maximal effect; on the % scale 0 is the no-effect control and ±100 the full control effect; nearly all actives have a fitted effect of over 50% in size
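ADP (130 uM final) triggers the TbPYK reaction after compound addition; incubation is 45 min at room temperature. Kinase-Glo Plus is then added and luminescence imaged. Normalized data are fitted to concentration-effect curves.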
* marks the source's active call; other numbers are inactive results; ? = inconclusive; · = no result shown; [ ] = remark or other dose. Unless noted, the call rests on the fitted dose curve; in most records, active means well fitted curve in the direction sought with a large enough effect; inconclusive means small, poorly fitted or top-dose-only effect, or another doubt; inactive means no such curve, though single readings can be large; an effect the other way counts as inactive or inconclusive.

SMILES | Cycloheximide cs | Sm TGR block | Shiga toxin inh | Giardia FBPA inh | LmPK inh | TbPYK inhibitor
CN(C)S(=O)(=O)c1cccc(NC(=S)NC(=O)C2CCCCC2)c1 | 41* | -33% | 67* | -2% | 1% | 1%
Cc1cc(C)nc(CCNC(=O)c2cc(COc3ccccc3)on2)n1 | 36* | 0% | 56* | · | -8% | -14%
COc1cccc(CNC(=O)CCC2CCCN(C(=O)c3ccoc3)C2)c1 (centres undefined) | -3 | -19% | -1 | 0% | -1% | -5%
O=C(Nc1ccccc1)C1COc2ccccc2O1 (centres undefined) | 22* | -13% | 57* | -3% | -4% | -2%
CCOC(=O)c1c(C)sc2c1N(C(=O)CCl)c1cc(Cl)ccc1S2 | -5 | 2.5µM* | -19 | 19% | 3% | -1%
CCCn1c(N)c(C(=O)CSc2nnc(-c3ccoc3C)n2C)c(=O)n(C)c1=O | · | -12% | · | · | · | 2%
CCOC(=O)c1sc(NC(=O)C2CC2)cc1C | 15* | -1% | 38* | 0% | 3% | -6%
Cc1cc(=O)oc2cc(NC(=O)Cc3ccccc3[N+](=O)[O-])ccc12 | -2 | 1% | 8 | -2% | 0% | 1%
CCCCCCCNC(=O)C1(CC2CC(c3cccc(Br)c3)=NO2)CCN(C(=O)C2CCCC2)CC1 (centres undefined) | · | 8% | · | · | · | 2%
COc1ccccc1C1C=C(c2ccccc2)Nc2nnnn21 (centres undefined) | 17 | -10% | 165* | -9% | 4% | -7%
COc1ccc(NC(=S)Nc2ccccc2)cc1 | 7 | -34% | 2 | -27% | -9% | -2%
O=c1n(Cc2ccc([N+](=O)[O-])cc2)c2ccccc2c2nc(-c3ccccc3)nn12 | · | -3% | · | · | · | 1%
CCCCNC(=O)C1(C)CCC(=O)N1CCCn1ccnc1 (centres undefined) | · | · | · | · | · | -1%
Cc1cccc(NC(=O)CSc2ncnc3nc[nH]c23)c1 | -1 | 2% | 17 | -5% | -1% | -7%
O=C(NCC1CCCO1)c1ccc(COc2ccc(F)cc2)o1 (centres undefined) | 7 | 35µM* | 33 | 1% | -9% | -9%
Brc1ccc(Nc2nc3ccccc3n3nnnc23)cc1 | 65* | 5% | 100 | 2% | 0% | ·
Cc1ccc(NC(=O)COc2ccc(C(=O)NCCc3ccccc3)cc2)cc1 | · | · | · | · | · | 2%
CCN(CC)c1ccc(S(=O)(=O)N2CCOCC2)cc1NC(=O)CSc1n[nH]c(N)n1 | 45* | -7% | 44* | 0% | 2% | 0%
Cc1c(CC(=O)NCCC(C)C)c(=O)oc2cc3c(cc12)CCC(C)(C)O3 | 3 | 1% | -5 | 6% | 2% | -11%
CC(C)(C)c1ccc(C(=O)NCCC(=O)N2CCCC2)cc1 | 40* | 4% | 96* | 1% | -2% | -3%
CCOc1cc(/C=N/NC(=O)c2ccncc2)ccc1OC(=O)c1ccccc1 | -2 | -16% | -7 | 2% | -4% | 1%
COC(=O)c1ccccc1SC1CC(=O)N(c2ccccc2)C1=O (centres undefined) | 28* | 50µM* | 57* | 2% | -2% | 0%
Nc1ncnc2nc(-c3ccc(N4CCOCC4)nc3)cc(-c3cccc(Br)c3)c12 | · | · | · | -16% | · | 4%
Cc1cccc2sc(N(CCCN3CCOCC3)C(=O)CS(=O)(=O)c3ccc(F)cc3)nc12 | · | 2% | · | · | · | -2%
CCCCn1c(=O)c2c(nc3n2CCCN3Cc2ccccc2)n(C)c1=O | -4 | 11% | -16 | 6% | -1% | 0%
SMILES | Cycloheximide cs | Sm TGR block | Shiga toxin inh | Giardia FBPA inh | LmPK inh | TbPYK inhibitor
O=C(c1ccc(Cl)cc1)C(CN1CCCCC1)c1ccccc1 (centres undefined) | -2 | 6.3µM* | -3 | -4% | 1% | -9%
COCC(C)NC(=O)c1noc2c1CCc1cc(OC)ccc1-2 (centres undefined) | 33* | -17% | 83* | -27% | -23% | -7%
c1ccc(-c2ncnc3ccccc23)cc1 | · | · | · | · | · | 0%
CN(CC(=O)Nc1ccc(F)cc1)CC(=O)N1CCCC1 | · | 12% | · | · | · | -1%
COc1ccc(COc2ccccc2C(N)=O)cc1F | 33* | 0% | 66* | 3% | -3% | 0%
CCOc1ccc(N2C(=O)CC(Sc3n[nH]c(-c4ccccc4)n3)C2=O)cc1 (centres undefined) | -3 | 0.63µM* | 7 | -24% | 17% | -29%
O=C(N/N=C1\CCc2ccccc21)c1ccc(O)cc1 | 43* | 10% | 57* | -15% | ? | -17%
C=CCOc1cccc(C2C(C(=O)c3ccco3)=C(O)C(=O)N2Cc2cccnc2)c1 (centres undefined) | 9 | -1% | 45 | -25% | 4% | -21%
Cn1c(-c2ccc3c(c2)OCO3)cnc1NCc1ccccc1Cl | 33* | · | 73* | ? | -2% | -17%
CCN(CC(=O)Nc1sc2c(c1C#N)CCC(C)C2)CC(=O)NC1CCS(=O)(=O)C1 (centres undefined) | 19* | -24% | 42* | -12% | 1% | -16%
O=C(Nc1cccc(Cl)c1)c1ccc2nc(CCc3ccccc3)oc2c1 | · | 6% | · | · | · | 3%
CC(=O)N1N=C2/C(=C/c3ccccc3)CCCC2C1c1ccccc1 (centres undefined) | 48* | 15% | 72* | -9% | 1% | -14%
Cc1cc(C)nc(N/N=C/c2cc(C)n(CC(F)(F)F)c2C)n1 | 22 | -6% | 33 | -10% | 10% | 3%
COc1ccccc1OCCSc1nc2ccc([N+](=O)[O-])cc2s1 | 10* | -17% | -11 | -2% | 0% | -7%
Cc1ccc(N2C(=N)/C(=C3/Nc4ccccc4S3)C(c3ccccc3)C2=O)cc1 (centres undefined) | 44* | -2% | 62* | -1% | 4% | -7%
COc1ccc(C2=Nn3c(nnc3-c3cc(OC)ccc3OC)SC2)c(OC)c1 | -6 | · | -4 | -2% | · | ·
O=C(O)c1ccc(S(=O)(=O)N[C@H](Cc2ccc(O)cc2)C(=O)O)cc1 | -7 | ? | 16 | 16% | · | ·
Cc1nc(/N=C\N(C)C)sc1C(=O)Nc1ccccc1 | 31 | -4% | 51* | 21% | 1% | 5%
Cc1cccc(N=Nc2c(C)c(C#N)c(O)[nH]c2=O)c1 | 14* | 10% | 8 | -6% | -2% | -6%
CC(C)OC(=O)NCCOC(=O)Nc1ccc(Cl)cc1 | 5 | 0% | 24 | -2% | 5% | 5%
Cc1cc(-n2cnc(-c3cn[nH]c3C)n2)no1 | 12 | -4% | 72* | 6% | -1% | -15%
CC(=O)c1c(Nc2ccc3c(c2)OCCO3)oc(C)cc1=O | 52* | -23% | 118* | ? | -3% | 1%
CCOc1ccc(NC(=O)CC2C(=O)N(c3ccc(C)cc3)C(=O)N2C2CCCCC2)cc1 (centres undefined) | · | -1% | · | · | · | 2%

Assay outcomes deposited in PubChem BioAssay by National Center for Advancing Translational Sciences (NCATS).
